The text below walks through data of PubChem BioAssay (NCI).

The panel holds about 83,000 compounds, 20% with a hit somewhere; the sample as a whole holds those more often.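 48-hour exposure, single concentration, 96-well plates; percent growth endpoint where 0 means no net growth. Active: below 10.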 A number with no mark means an inactive call. The source made the active and inactive calls.

Common to all, as to test: NCI-60 one-dose screen, 48 h (100 = growth as untreated, 0 = no growth, -100 = all killed)
For one test, the system named is NCI-H23 lung. To be noted: 10 µM unless noted.
In another test the test system is NCI-H226 lung. To be noted: 10 µM unless noted.
Another test concerns NCI-H322M lung. Particulars: 10 µM unless noted.
A further test concerns HOP-62 NSCLC. To be noted: 10 µM unless noted.
The subject of a further test is NCI-H460 lung. Particulars: 10 µM unless noted.
A further test deals with HOP-92 NSCLC. Particulars: 10 µM unless noted.
The next test relates to NCI-H522 lung. Particulars: 10 µM unless noted.
The subject of another test is A549/ATCC NSCLC. Particulars: 10 µM unless noted.
In the next test the test system is 786-0 renal. To be noted: 10 µM unless noted.
The next test concerns COLO 205 colon. Particulars: 10 µM unless noted.
The next test concerns DU-145 prostate. Particulars: 10 µM unless noted.
Another test has as its system MALME-3M melanoma. To be noted: 10 µM unless noted.
The next test relates to MDA-MB-231 breast. To be noted: 10 µM unless noted.
Another test deals with RXF 393 renal. To be noted: 10 µM unless noted.
A further test relates to SF-268 CNS. To be noted: 10 µM unless noted.
The test system of the next test is SF-295 CNS. To be noted: 10 µM unless noted.
The next test deals with SF-539 CNS. To be noted: 10 µM unless noted.
The subject of another test is UACC-257 melanoma. Particulars: 10 µM.
In another test the test system is M14 melanoma. To be noted: 10 µM unless noted.
Another test has as its system K-562 leukemia. To be noted: 10 µM unless noted.

For the compound `Clc1ccc([I+]c2ccc(Cl)cc2Cl)c(Cl)c1`, the growth was 18% with NCI-H23 lung; 102% in the test with NCI-H226 lung; 77.2% with NCI-H322M lung; 36.5% in the test with HOP-62 NSCLC; 81% in the test with NCI-H460 lung; 14.9% in the test on HOP-92 NSCLC. Besides, the growth was -91.1% (active) in the test on NCI-H522 lung; 76% in the test with A549/ATCC NSCLC; 11.2% with 786-0 renal; -79.2% (active) with COLO 205 colon; 4.04% (active) in the test on DU-145 prostate; 50.2% with MALME-3M melanoma. The growth is 38.3% in the test with MDA-MB-231 breast; -15.1% (active) in the test with RXF 393 renal; 26.5% with SF-268 CNS; 97.4% with SF-295 CNS; 16.8% in the test on SF-539 CNS; 66.4% in the test with UACC-257 melanoma. The growth in the test on M14 melanoma was 88.8%.

On to `CN=S(=O)(NC(=O)c1ccc(Cl)cc1Cl)c1ccc(Br)s1` (configuration not stated), for which the growth with NCI-H23 lung was 104%; in the test with NCI-H226 lung it was 93.8%; with NCI-H322M lung, 113%; in the test with HOP-62 NSCLC it was 105%; with NCI-H460 lung, 98.6%; with HOP-92 NSCLC, 65.9%. Also, the growth with NCI-H522 lung is 102%; in the test on A549/ATCC NSCLC, 89.5%; in the test on 786-0 renal, 105%; with COLO 205 colon, 121%; in the test on DU-145 prostate, 111%; with K-562 leukemia, 104%. Besides, the growth in the test on MDA-MB-231 breast is 104%; in the test on RXF 393 renal, 103%; with SF-268 CNS, 109%; in the test on SF-295 CNS it was 101%; in the test with SF-539 CNS it was 97%; in the test on UACC-257 melanoma, 92.5%. Further, the growth in the test with M14 melanoma was 106%.

Turning to `c1ccn2nnnc2c1`, the growth with NCI-H23 lung is 94.8%; in the test with NCI-H226 lung it was 111%; with NCI-H322M lung it was 102%; in the test with HOP-62 NSCLC, 87%; in the test with NCI-H460 lung, 105%; in the test with HOP-92 NSCLC, 103%. Moreover, the growth with NCI-H522 lung is 101%; in the test on A549/ATCC NSCLC it was 94.3%; with 786-0 renal it was 94.3%; in the test on COLO 205 colon, 90.6%; with DU-145 prostate, 103%; with K-562 leukemia, 97.5%. The growth is 98.5% in the test on MALME-3M melanoma; 110% in the test on RXF 393 renal; 101% with SF-268 CNS; 101% in the test with SF-295 CNS; 95.5% in the test on SF-539 CNS; 101% in the test on UACC-257 melanoma. The growth with M14 melanoma is -54.6% (active).

Regarding `O=C(O)c1cccc([N+](=O)[O-])c1/C=C/c1ccccc1`, the growth in the test with NCI-H23 lung is 102%; in the test with NCI-H226 lung it was 96.9%; in the test with NCI-H322M lung, 90.5%; with HOP-62 NSCLC, 92.6%; in the test with NCI-H460 lung, 103%; in the test on HOP-92 NSCLC, 112%. In addition, the growth is 116% in the test with NCI-H522 lung; 104% with A549/ATCC NSCLC; 98.1% in the test with 786-0 renal; 98.9% in the test on COLO 205 colon; 105% with DU-145 prostate; 90.4% in the test on MALME-3M melanoma. Moreover, the growth in the test on MDA-MB-231 breast is 109%; with RXF 393 renal, 103%; in the test with SF-268 CNS, 97.7%; with SF-295 CNS, 95.4%; in the test with SF-539 CNS, 107%; in the test on UACC-257 melanoma, 117%. Moreover, in the test with M14 melanoma, the growth was 101%.

Turning to `COc1cc(C2C=C(C)N=C3SC(C)=NN32)cc(OC)c1OC` (configuration not stated), the growth in the test on NCI-H23 lung is 94.8%; in the test on NCI-H226 lung it was 107%; in the test on NCI-H322M lung, 116%; with HOP-62 NSCLC, 95.9%; with NCI-H460 lung it was 114%; in the test with HOP-92 NSCLC, 90.9%. Further, the growth with NCI-H522 lung was 89.8%; in the test with A549/ATCC NSCLC it was 103%; with 786-0 renal it was 105%; in the test with COLO 205 colon it was 96.3%; in the test on DU-145 prostate it was 108%; with K-562 leukemia, 107%. In addition, the growth is 111% in the test with MDA-MB-231 breast; 114% with RXF 393 renal; 105% in the test on SF-268 CNS; 111% in the test with SF-295 CNS; 114% in the test with SF-539 CNS; 106% with UACC-257 melanoma. The growth with M14 melanoma is 102%.

Take `CC1=NN2C(=NC3=C(CCC/C3=C\c3ccc(Cl)cc3)C2c2ccc(Cl)cc2)S1` (configuration not stated): the growth is 97.8% in the test on NCI-H23 lung; 101% in the test on NCI-H226 lung; 104% with NCI-H322M lung; 115% with HOP-62 NSCLC; 101% in the test on NCI-H460 lung; 77.9% with HOP-92 NSCLC. Besides, the growth with NCI-H522 lung is 83.3%; in the test on A549/ATCC NSCLC, 87%; in the test on 786-0 renal it was 97.2%; in the test on COLO 205 colon, 109%; in the test on DU-145 prostate it was 101%; in the test on K-562 leukemia, 100%. The growth with MDA-MB-231 breast is 109%; in the test with RXF 393 renal, 106%; in the test on SF-268 CNS, 98.6%; with SF-295 CNS, 102%; with SF-539 CNS, 102%; in the test with UACC-257 melanoma it was 106%. Besides, in the test with M14 melanoma, the growth was 92.3%.

For the compound `COc1ccc(/C=C/C(=O)c2ccc(B(O)O)cc2)cc1O`, the growth in the test on NCI-H23 lung is 88%; with NCI-H226 lung, 92.5%; in the test with NCI-H322M lung it was 96.3%; with HOP-62 NSCLC, 89.8%; in the test on NCI-H460 lung, 73.2%; in the test with HOP-92 NSCLC, 52.4%. The growth in the test on NCI-H522 lung is 85.6%; with A549/ATCC NSCLC, 66.3%; in the test with 786-0 renal, 84.9%; with COLO 205 colon, 101%; in the test on DU-145 prostate, 75.6%; with K-562 leukemia, 24.6%. Moreover, the growth with MDA-MB-231 breast was 90.8%; in the test with RXF 393 renal, 81.4%; in the test on SF-268 CNS, 81.6%; in the test with SF-295 CNS it was 98.5%; with SF-539 CNS, 71.3%; with UACC-257 melanoma, 94.3%. Besides, in the test with M14 melanoma, the growth was 74.1%.

`Cn1c(C(N)=O)cc2c1-c1nc(NC3CCCCC3)ncc1CCC2`: the growth was 93.7% in the test on NCI-H23 lung; 70.9% in the test on NCI-H226 lung; 110% in the test with NCI-H322M lung; 90% in the test on HOP-62 NSCLC; 94.3% in the test on NCI-H460 lung; 6.02% (active) in the test with HOP-92 NSCLC. The growth in the test on NCI-H522 lung was 94.9%; with A549/ATCC NSCLC, 92.2%; with 786-0 renal, 91.2%; with COLO 205 colon, 113%; in the test with DU-145 prostate, 103%; in the test on K-562 leukemia, 101%. The growth in the test with MDA-MB-231 breast was 78.4%; in the test on RXF 393 renal it was 59.5%; in the test with SF-268 CNS it was 84.8%; with SF-295 CNS, 91.3%; with SF-539 CNS, 80.6%; with UACC-257 melanoma, 106%. The growth in the test on M14 melanoma was 109%.
